Data reported in the supplement of paper PMC10849652.
Targets with a hit are over-represented here; the source holds about 7,900 in all. About 0.6% of all pairs of compound and target were hits.

Tests used:
Experiment in all cases: log2 fold change, soluble protein after heating vs DMSO (PISA); higher = thermal stabilisation; K562 cells, 10 uM, 30 min; active = over 0.2 and 3.5 SD of the protein, either way, in both replicates (recomputed)
[1] = target: YAE1 (UniProt Q9NRH1)
Method in brief: (§1)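 Values are thermal stability changes relative to control samples and are taken from duplicates. They are stated as log2 fold changes. Before quantification by TMTpro 16plex LC-MS/MS with equalised channel sums, K562 cells at 2×10^6 cells/mL were treated with 10 μM compound for 30 min, heated in aliquots for 3 min across 48°C-58°C, pooled, extracted in PBS with 0.5% NP-40 at 4°C, and centrifuged at 21,000xg for 90 min to give the soluble supernatant.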

[2] = target: YBX1 (UniProt C9J5V9)
Method in brief: as §1

[3] = target: YBX1 (UniProt P67809)
Chain of YBX1 (UniProt P67809) (P67809 whole entry, looked up): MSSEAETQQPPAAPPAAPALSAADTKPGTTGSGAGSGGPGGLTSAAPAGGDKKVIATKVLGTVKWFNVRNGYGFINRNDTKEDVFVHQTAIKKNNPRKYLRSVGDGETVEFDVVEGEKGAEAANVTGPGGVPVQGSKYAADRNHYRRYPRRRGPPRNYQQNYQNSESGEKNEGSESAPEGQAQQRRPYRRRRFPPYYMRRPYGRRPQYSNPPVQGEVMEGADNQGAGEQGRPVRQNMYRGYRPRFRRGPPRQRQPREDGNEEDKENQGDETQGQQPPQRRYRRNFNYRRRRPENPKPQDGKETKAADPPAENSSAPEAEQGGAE
Method in brief: as §1

[4] = target: YES1 (UniProt P07947)
Method in brief: as §1

[5] = target: YIPF4 (UniProt Q9BSR8)
Method in brief: as §1

[6] = target: YIPF5 isoform 3 (UniProt Q969M3)
Chain of YIPF5 isoform 3 (Q969M3 whole entry, looked up, canonical isoform): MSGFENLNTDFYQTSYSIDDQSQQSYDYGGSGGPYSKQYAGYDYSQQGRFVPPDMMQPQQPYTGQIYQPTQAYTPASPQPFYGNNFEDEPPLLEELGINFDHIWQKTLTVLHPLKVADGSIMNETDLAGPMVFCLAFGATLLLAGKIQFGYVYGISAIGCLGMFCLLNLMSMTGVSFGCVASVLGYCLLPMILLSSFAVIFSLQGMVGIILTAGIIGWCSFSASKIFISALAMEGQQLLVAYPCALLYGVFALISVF
Method in brief: as §1

[7] = target: YIPF6 (UniProt Q96EC8)
Chain of YIPF6 (Q96EC8 whole entry, looked up): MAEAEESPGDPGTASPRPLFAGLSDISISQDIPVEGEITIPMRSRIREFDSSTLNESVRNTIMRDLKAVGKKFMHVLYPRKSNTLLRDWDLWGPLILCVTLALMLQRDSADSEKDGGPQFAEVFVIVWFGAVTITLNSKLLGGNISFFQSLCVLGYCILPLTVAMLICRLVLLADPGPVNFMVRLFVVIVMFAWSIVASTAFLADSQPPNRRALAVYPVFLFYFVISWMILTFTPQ
Method in brief: as §1

[8] = target: YLPM1 (UniProt P49750)
Method in brief: as §1

[9] = target: YOD1 (UniProt Q5VVQ6)
Chain of YOD1 (Q5VVQ6 whole entry, looked up): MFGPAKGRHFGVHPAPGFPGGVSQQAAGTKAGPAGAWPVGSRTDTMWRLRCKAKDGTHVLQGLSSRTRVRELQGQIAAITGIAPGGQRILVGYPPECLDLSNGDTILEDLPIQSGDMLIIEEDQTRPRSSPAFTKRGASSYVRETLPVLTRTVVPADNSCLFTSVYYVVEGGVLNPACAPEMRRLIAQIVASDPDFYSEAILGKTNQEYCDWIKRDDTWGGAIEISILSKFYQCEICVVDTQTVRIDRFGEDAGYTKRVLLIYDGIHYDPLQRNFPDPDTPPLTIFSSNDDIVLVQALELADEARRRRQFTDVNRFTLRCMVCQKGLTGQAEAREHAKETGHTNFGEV
Method in brief: as §1

[10] = target: YPEL5 (UniProt P62699)
Chain of YPEL5 (P62699 whole entry, looked up): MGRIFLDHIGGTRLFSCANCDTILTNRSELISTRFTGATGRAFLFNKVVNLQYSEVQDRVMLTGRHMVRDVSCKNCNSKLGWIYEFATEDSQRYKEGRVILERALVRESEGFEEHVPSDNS
Method in brief: as §1

[11] = target: YWHAB (UniProt P31946)
Chain of YWHAB (P31946 whole entry, looked up): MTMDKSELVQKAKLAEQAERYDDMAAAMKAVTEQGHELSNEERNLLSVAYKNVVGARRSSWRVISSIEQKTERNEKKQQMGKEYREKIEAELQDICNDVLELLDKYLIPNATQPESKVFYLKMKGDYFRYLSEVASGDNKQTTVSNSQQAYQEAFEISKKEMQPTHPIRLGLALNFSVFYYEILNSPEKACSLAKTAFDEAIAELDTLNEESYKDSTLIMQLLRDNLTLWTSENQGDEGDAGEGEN
Method in brief: as §1

[12] = target: YWHAQ (UniProt P27348)
Chain of YWHAQ (P27348 whole entry, looked up): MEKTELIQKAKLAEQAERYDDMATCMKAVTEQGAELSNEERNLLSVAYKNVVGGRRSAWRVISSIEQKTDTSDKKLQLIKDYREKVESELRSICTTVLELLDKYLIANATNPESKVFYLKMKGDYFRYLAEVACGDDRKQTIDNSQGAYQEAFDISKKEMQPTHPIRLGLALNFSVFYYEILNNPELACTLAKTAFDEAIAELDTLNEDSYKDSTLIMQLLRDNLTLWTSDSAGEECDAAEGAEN
Method in brief: as §1

[13] = target: YWHAZ (UniProt E7ESK7)
Method in brief: as §1

[14] = target: YWHAZ (UniProt P63104)
Chain of YWHAZ (UniProt P63104) (P63104 whole entry, looked up): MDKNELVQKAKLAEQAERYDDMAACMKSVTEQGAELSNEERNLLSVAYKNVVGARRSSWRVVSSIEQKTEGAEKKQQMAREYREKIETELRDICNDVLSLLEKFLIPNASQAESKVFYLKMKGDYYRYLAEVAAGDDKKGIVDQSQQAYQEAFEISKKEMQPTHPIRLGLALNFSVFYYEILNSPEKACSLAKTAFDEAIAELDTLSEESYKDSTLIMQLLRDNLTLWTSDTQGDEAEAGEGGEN
Method in brief: as §1

[15] = target: YY1 (UniProt P25490)
Chain of YY1 (P25490 whole entry, looked up): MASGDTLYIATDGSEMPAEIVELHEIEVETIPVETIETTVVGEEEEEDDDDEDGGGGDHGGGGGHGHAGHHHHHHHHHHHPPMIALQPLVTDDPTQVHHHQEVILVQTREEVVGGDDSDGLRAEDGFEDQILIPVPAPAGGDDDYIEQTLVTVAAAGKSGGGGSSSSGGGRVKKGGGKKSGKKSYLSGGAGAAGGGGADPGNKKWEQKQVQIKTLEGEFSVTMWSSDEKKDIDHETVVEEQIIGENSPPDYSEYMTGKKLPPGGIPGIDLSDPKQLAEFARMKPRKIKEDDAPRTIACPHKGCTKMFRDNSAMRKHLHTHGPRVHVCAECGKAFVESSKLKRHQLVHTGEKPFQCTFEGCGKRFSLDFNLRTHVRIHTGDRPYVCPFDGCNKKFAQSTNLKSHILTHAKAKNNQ
Method in brief: as §1

[16] = target: ZADH2 (UniProt Q8N4Q0)
Method in brief: as §1

[17] = target: ZBTB21 (UniProt Q9ULJ3)
Method in brief: as §1

[18] = target: ZBTB43 (UniProt O43298)
Chain of ZBTB43 (O43298 whole entry, looked up): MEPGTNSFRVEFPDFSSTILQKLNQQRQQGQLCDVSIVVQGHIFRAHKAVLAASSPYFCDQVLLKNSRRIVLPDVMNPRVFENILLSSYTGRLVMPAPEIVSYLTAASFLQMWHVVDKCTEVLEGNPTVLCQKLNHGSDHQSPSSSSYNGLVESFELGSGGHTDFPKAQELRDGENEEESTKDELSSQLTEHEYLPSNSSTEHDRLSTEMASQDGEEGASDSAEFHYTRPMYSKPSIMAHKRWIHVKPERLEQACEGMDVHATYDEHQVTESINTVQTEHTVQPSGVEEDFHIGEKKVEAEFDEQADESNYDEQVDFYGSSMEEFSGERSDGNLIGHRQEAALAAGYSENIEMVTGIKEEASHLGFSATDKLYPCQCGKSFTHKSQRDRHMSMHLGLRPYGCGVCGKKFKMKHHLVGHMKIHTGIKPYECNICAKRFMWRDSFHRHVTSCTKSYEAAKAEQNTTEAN
Method in brief: as §1

[19] = target: ZC3H18 (UniProt Q86VM9)
Chain of ZC3H18 (Q86VM9 whole entry, looked up): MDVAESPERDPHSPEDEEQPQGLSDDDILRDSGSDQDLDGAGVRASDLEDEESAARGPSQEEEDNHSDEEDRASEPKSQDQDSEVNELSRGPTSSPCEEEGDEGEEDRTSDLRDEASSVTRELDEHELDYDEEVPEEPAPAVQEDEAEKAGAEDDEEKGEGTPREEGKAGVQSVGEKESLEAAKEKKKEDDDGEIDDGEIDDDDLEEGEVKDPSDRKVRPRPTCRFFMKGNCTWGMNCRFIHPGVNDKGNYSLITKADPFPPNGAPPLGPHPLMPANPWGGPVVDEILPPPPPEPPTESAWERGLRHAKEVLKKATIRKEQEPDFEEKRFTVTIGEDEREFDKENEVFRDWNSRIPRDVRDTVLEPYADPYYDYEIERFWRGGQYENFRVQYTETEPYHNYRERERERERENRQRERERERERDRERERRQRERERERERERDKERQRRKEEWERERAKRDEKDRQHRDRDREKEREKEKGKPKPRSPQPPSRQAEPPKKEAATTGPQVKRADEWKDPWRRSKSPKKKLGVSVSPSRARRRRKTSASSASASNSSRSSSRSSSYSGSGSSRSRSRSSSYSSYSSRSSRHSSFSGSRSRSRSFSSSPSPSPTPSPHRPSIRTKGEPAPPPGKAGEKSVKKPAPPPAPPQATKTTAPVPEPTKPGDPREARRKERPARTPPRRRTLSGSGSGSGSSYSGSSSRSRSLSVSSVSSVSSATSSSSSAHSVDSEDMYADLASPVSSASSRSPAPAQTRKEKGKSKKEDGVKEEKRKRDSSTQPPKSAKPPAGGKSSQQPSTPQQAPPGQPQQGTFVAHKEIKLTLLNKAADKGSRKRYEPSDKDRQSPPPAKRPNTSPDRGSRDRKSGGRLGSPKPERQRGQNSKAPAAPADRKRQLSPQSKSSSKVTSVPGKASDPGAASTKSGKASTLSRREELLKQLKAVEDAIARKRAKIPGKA
Method in brief: as §1

[20] = target: ZBTB17 isoform 2 (UniProt Q13105)
Chain of ZBTB17 isoform 2 (Q13105 whole entry, looked up, canonical isoform): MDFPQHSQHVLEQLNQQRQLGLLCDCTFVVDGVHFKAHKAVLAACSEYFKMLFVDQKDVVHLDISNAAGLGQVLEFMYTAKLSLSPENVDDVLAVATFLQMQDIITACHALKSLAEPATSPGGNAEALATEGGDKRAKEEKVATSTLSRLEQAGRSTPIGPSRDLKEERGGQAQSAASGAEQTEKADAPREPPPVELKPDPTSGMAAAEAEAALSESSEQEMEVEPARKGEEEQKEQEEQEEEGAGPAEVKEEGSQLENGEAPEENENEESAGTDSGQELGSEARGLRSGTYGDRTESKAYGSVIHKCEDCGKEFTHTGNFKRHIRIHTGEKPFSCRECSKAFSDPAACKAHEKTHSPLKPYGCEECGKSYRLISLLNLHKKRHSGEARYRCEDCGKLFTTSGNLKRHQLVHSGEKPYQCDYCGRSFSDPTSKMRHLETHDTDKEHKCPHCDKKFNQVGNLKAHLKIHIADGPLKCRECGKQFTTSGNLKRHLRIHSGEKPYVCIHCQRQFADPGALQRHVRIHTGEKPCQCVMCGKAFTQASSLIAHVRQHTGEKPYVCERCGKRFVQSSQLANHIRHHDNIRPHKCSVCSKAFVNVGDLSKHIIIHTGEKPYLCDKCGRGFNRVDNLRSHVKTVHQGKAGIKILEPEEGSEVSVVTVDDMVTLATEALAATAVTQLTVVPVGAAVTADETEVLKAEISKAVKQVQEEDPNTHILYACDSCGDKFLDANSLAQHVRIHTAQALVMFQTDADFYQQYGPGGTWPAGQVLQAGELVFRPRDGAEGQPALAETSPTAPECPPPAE
Method in brief: as §1

Measured: log2 fold change

Chain of YAE1 (Q9NRH1 whole entry, looked up): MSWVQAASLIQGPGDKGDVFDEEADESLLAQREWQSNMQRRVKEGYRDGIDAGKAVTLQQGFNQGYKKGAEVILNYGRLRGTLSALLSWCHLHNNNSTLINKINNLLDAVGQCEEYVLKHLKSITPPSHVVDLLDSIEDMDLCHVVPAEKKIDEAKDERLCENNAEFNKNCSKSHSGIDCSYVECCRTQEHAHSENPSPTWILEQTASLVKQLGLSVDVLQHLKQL

O=C(Nc1nc2ccccc2n1CCN1CCOCC1)c1cccc([N+](=O)[O-])c1 [IRAK-1-4 Inhibitor I]
inactive: [1] 0.103 | [2] 0.049 | [3] -0.117 | [4] -0.152 | [5] 0.093 | [6] -0.035 | [7] 0.029 | [8] -0.06 | [9] 0.019 | [10] -0.093 | [11] 0.127 | [12] 0.084 | [13] 0.005 | [14] 0.105 | [15] -0.026 | [16] 0.036 | [17] 0.006 | [18] -0.043 | [19] -0.036

NC1(c2ccc(-c3nc4ccn5c(=O)[nH]nc5c4cc3-c3ccccc3)cc2)CCC1
inactive: [1] 0.086 | [3] 0.306 | [4] -0.012 | [5] -0.01 | [6] 0.017 | [7] -0.024 | [8] -0.046 | [9] -0.138 | [10] -0.026 | [11] -0.056 | [12] 0.007 | [13] -0.206 | [14] 0.066 | [15] 0.011 | [16] 0.106 | [20] -0.143 | [17] 0.047 | [19] 0.032

CCCc1cc(C)[nH]c(=O)c1CNC(=O)c1cc(-c2ccnc(N3CCN(C)CC3)c2)cc2c1cnn2C(C)C
inactive: [1] -0.083 | [3] 0.055 | [4] 0.075 | [5] -0.036 | [6] -0.005 | [7] -0.067 | [8] 0.083 | [9] -0.017 | [10] 0.014 | [11] -0.031 | [12] 0.241 | [13] -0.393 | [14] 0.056 | [15] -0.006 | [16] 0.004 | [20] -0.158 | [17] -0.008 | [19] -0.011

CC[C@H](C)[C@H](NC(=O)[C@H]([C@@H](C)CC)N(C)C(C)=O)C(=O)N[C@H](C(=O)N[C@@H](CC(C)C)C(=O)[C@@]1(C)CO1)[C@@H](C)O [epoxomicin]
inactive: [1] 0.118 | [3] -0.191 | [4] 0.009 | [5] -0.005 | [6] 0.023 | [7] 0.013 | [8] 0.059 | [9] 0.051 | [10] -0.052 | [11] 0.018 | [12] 0.111 | [13] -0.075 | [14] 0.041 | [15] -0.003 | [16] 0.077 | [17] -0.168 | [18] -0.054 | [19] -0.059

C=CC(=O)N1CCC[C@@H](n2nc(-c3ccc(Oc4ccccc4)cc3)c3c(N)ncnc32)C1 [ibrutinib]
inactive: [1] -0.008 | [3] 0.103 | [4] 0.188 | [5] 0.009 | [6] -0.005 | [7] -0.001 | [8] -0.117 | [9] -0.016 | [10] 0.054 | [11] -0.013 | [12] 0.002 | [13] -0.167 | [14] 0.019 | [15] -0.032 | [16] 0.125 | [20] -0.05 | [17] -0.174 | [18] 0.064 | [19] 0.002

C[C@@H](Oc1cc(-c2cnn(C3CCNCC3)c2)cnc1N)c1c(Cl)ccc(F)c1Cl [crizotinib]
inactive: [1] -0.018 | [2] 0.028 | [3] 0 | [5] 0.054 | [6] 0.081 | [7] -0.081 | [8] -0.08 | [9] -0.052 | [10] 0.019 | [11] 0.017 | [12] 0.026 | [13] 0.081 | [14] 0.008 | [15] -0.021 | [16] 0.127 | [17] -0.1 | [18] -0.077 | [19] -0.042
active: [4] -0.576

C/C(=N\NC(=O)c1cccc(S(=O)(=O)N2CCOCC2)c1)c1cc(Cl)ccc1O
active: [16] 0.372
inactive: [1] -0.051 | [2] 0.233 | [3] -0.242 | [4] 0.072 | [5] -0.06 | [6] 0.016 | [7] -0.067 | [8] 0.03 | [9] 0.053 | [10] 0.032 | [11] 0.005 | [12] 0.204 | [13] -0.037 | [14] 0.061 | [15] 0.072 | [17] 0.068 | [18] 0.02 | [19] 0.01

O=C1NC(=O)/C(=C\c2ccc3nccnc3c2)S1
inactive: [1] -0.037 | [3] -0.009 | [4] -0.09 | [5] 0.04 | [6] 0.009 | [7] 0.025 | [8] 0.046 | [9] 0.129 | [10] -0.002 | [11] 0.023 | [12] 0.003 | [13] -0.01 | [14] -0.012 | [15] 0.004 | [16] -0.05 | [20] 0.171 | [17] 0.156 | [18] -0.054 | [19] 0.035

Cc1ccc(-n2nc(C(C)(C)C)cc2NC(=O)Nc2ccc(OCCN3CCOCC3)c3ccccc23)cc1 [doramapimod]
inactive: [1] -0.033 | [2] 0.082 | [3] 0.047 | [4] 0.006 | [5] 0.005 | [6] 0.041 | [7] -0.036 | [8] 0 | [9] 0 | [10] 0.039 | [11] 0.022 | [12] -0.12 | [13] 0 | [14] 0.013 | [15] -0.037 | [16] -0.013 | [17] 0.069 | [18] -0.029 | [19] 0.052

O=C(O)c1ccc2c(c1)nc(Nc1cccc(Cl)c1)c1ccncc12 [silmitasertib]
inactive: [1] -0.009 | [3] 0.125 | [4] 0.004 | [5] -0.006 | [6] 0 | [7] 0.02 | [8] -0.009 | [9] 0.021 | [10] 0.116 | [11] -0.014 | [12] 0 | [13] -0.065 | [14] -0.078 | [15] 0.057 | [16] 0.053 | [20] 0.023 | [17] 0.104 | [19] 0.135

COc1cc(C(=O)O)ccc1NC(=O)[C@@H]1N[C@@H](CC(C)(C)C)[C@](C#N)(c2ccc(Cl)cc2F)[C@H]1c1cccc(Cl)c1F [idasanutlin]
active: [10] 0.491
inactive: [1] 0.124 | [2] 0.131 | [3] 0.159 | [4] 0.041 | [5] -0.049 | [6] -0.051 | [7] -0.008 | [8] -0.026 | [9] -0.038 | [11] -0.053 | [12] -0.084 | [13] -0.061 | [14] -0.026 | [15] 0.077 | [16] -0.235 | [17] 0.026 | [18] 0.002 | [19] 0.23

Cc1nc(Nc2ncc(C(=O)Nc3c(C)cccc3Cl)s2)cc(N2CCN(CCO)CC2)n1 [dasatinib]
active: [4] -0.737
inactive: [1] 0.152 | [3] 0.167 | [5] 0.021 | [6] 0.055 | [7] 0.256 | [8] -0.062 | [9] -0.115 | [10] -0.004 | [11] 0.006 | [12] -0.149 | [13] -0.094 | [14] -0.044 | [15] -0.001 | [16] 0.035 | [17] -0.005 | [18] -0.034 | [19] 0.038

CN1CCN(CCOc2cc(OC3CCOCC3)c3c(Nc4c(Cl)ccc5c4OCO5)ncnc3c2)CC1 [saracatinib]
active: [4] -0.551
inactive: [1] 0.025 | [3] -0.027 | [5] 0.072 | [6] 0.007 | [7] -0.023 | [8] 0 | [9] -0.034 | [10] 0.069 | [11] 0.014 | [12] 0.234 | [13] -0.076 | [14] 0.064 | [15] 0.047 | [16] 0.005 | [17] -0.149 | [18] -0.147 | [19] -0.072

O=C1c2ccccc2-c2n[nH]c3cccc1c23
inactive: [1] -0.048 | [2] -0.143 | [3] -0.051 | [4] -0.153 | [5] 0.033 | [6] -0.153 | [7] -0.018 | [8] 0.02 | [9] 0.012 | [10] -0.158 | [11] 0.001 | [12] 0.089 | [13] 0.008 | [14] 0.045 | [15] -0.07 | [16] 0.03 | [17] 0.006 | [18] -0.161 | [19] -0.211

COc1cccc2cc(-c3nc([C@H]4CC[C@H](C(=O)O)CC4)n4ncnc(N)c34)[nH]c12
inactive: [1] 0.016 | [3] -0.091 | [4] -0.256 | [5] 0.06 | [6] 0.017 | [7] 0.02 | [8] 0.053 | [9] 0.011 | [10] -0.142 | [11] 0.014 | [12] -0.098 | [13] 0.187 | [14] -0.052 | [15] 0.009 | [16] -0.059 | [20] -0.006 | [17] 0.129 | [19] 0.014
